Assay results from PubChem BioAssay.
Calls of active or inactive are those of the source.

What was measured:
[1] = tested on: Plasmodium falciparum Sir2 (PF13_0152, Sir2A); assay: pfSir2 binders on small-molecule microarrays, primary screen, biochemical, small-molecule microarray, 635 nm fluorescence (AID 1098); settings: small-molecule microarray binding, fluorescence 635 nm; higher = more signal;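 further: score merges spot fluorescence intensity with its signal-to-noise ratio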
[2] = small-molecule microarray binders of probe aDKK1, primary screen, biochemical, biotinylated probe, 635/667 nm fluorescence (AID 1099); settings: higher = more signal;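 further: score merges 667nm spot fluorescence with signal to noise across triplicate slides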
[3] = small-molecule microarray binders of probe aCHRDL2, primary screen, biochemical, biotinylated probe, 635/667 nm fluorescence (AID 1100); settings: higher = more signal
[4] = splicing luciferase reporter signal modulators, primary screen, spliceosome inhibition project, cell-based, HEK293, splice +/- reporter (AID 1101); settings: luminescence, 24 h, higher = more signal, called active from +8 up or from −8 down;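 further: HEK293 cells carrying a splicing-competent luciferase reporter gene; test concentration not given here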
[5] = molecular target: Fibroblast growth factor 10 (Homo sapiens) (UniProt O15520); assay: FGF10 binders on small-molecule microarrays, primary screen, biochemical, small-molecule microarray, 635 nm fluorescence (AID 1102); settings: FGF10 binding, fluorescence 635 nm, higher = more signal
Sequence of Fibroblast growth factor 10 (Homo sapiens) (O15520 whole entry, looked up): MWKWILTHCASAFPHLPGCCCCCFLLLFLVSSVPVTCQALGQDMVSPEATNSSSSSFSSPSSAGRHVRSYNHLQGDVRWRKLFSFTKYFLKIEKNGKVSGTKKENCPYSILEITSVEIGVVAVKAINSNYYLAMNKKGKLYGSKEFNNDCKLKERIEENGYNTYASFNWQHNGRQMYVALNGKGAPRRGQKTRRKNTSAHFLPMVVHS

[6] = tested on: glycogen synthase kinase-3 (GSK3A per assay name; protocol says GSK3B); assay: GSK3 binders on small-molecule microarrays, primary screen, biochemical, small-molecule microarray, 635 nm fluorescence, GSK3A (AID 1103); settings: small-molecule microarray binding, fluorescence 635 nm; higher = more signal; further: the record names both GSK3A and GSK3B
[7] = molecular target: Epidermal growth factor receptor (Homo sapiens) (UniProt P00533); assay: EGFR binders on small-molecule microarrays, primary screen, biochemical, small-molecule microarray, 635 nm fluorescence (AID 1104); settings: EGFR binding, higher = more signal;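 further: score merges 667 nm emission intensity with spot signal to noise over triplicate slides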
Sequence of Epidermal growth factor receptor (Homo sapiens) (P00533 whole entry, looked up): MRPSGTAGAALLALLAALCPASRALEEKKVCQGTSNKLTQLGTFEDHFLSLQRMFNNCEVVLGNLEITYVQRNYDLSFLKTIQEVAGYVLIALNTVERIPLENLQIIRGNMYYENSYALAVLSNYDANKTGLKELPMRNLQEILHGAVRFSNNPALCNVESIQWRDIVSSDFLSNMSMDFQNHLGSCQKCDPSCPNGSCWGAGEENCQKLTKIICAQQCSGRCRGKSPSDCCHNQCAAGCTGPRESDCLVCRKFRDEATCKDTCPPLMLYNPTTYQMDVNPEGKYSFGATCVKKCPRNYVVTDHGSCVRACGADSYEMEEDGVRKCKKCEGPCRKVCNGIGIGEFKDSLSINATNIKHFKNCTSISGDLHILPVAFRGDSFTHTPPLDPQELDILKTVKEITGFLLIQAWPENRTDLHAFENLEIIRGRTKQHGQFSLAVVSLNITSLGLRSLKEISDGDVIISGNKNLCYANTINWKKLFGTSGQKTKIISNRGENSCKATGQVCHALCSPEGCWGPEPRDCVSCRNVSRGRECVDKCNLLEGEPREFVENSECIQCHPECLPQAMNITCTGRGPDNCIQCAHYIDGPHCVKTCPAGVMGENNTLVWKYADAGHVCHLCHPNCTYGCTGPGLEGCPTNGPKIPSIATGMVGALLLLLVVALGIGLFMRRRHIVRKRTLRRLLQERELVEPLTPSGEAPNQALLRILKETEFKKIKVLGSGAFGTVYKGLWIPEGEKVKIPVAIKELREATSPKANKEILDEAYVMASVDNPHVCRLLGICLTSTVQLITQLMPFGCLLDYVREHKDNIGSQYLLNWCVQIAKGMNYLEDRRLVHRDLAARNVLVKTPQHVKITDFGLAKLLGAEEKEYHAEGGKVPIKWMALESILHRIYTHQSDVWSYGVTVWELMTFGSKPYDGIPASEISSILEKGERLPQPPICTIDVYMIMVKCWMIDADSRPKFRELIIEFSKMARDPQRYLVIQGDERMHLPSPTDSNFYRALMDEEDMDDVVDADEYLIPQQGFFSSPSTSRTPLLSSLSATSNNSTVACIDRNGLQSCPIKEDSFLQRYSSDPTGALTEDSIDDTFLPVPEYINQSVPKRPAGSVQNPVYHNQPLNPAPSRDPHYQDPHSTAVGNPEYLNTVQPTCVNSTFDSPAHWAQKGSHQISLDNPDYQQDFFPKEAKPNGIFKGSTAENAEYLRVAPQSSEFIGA

[8] = molecular target: Follistatin-related protein 3 (Homo sapiens) (UniProt O95633); assay: FSTL3 binders on small-molecule microarrays, primary screen, biochemical, small-molecule microarray, 635 nm fluorescence (AID 1105); settings: FSTL3 binding, higher = more signal;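 further: score merges emission near 667 nm and signal to noise per printed spot across three slides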
Sequence of Follistatin-related protein 3 (Homo sapiens) (O95633 whole entry, looked up): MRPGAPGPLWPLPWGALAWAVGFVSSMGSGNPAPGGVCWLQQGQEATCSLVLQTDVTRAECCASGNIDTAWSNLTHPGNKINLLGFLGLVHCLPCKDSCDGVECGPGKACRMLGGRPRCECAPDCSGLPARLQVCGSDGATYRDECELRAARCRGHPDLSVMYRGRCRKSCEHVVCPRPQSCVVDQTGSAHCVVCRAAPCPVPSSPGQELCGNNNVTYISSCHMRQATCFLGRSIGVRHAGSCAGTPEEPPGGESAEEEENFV

[9] = molecular target: Dickkopf-related protein 1 (Homo sapiens) (UniProt O94907); assay: DKK1 binders on small-molecule microarrays, primary screen, biochemical, small-molecule microarray, 635 nm fluorescence scan (AID 1106); settings: DKK1 binding, higher = more signal;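 further: score merges emission near 667 nm with signal to noise over three replicate slides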
Sequence of Dickkopf-related protein 1 (Homo sapiens) (O94907 whole entry, looked up): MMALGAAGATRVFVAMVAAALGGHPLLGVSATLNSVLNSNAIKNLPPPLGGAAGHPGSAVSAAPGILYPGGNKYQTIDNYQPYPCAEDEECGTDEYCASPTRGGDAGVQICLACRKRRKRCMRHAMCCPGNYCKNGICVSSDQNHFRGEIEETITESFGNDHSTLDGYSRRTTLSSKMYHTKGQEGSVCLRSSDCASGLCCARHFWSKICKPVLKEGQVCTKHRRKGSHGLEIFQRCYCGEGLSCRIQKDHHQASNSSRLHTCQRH

[10] = tested on: Inhibin beta A chain (activin A); assay: INHBA (activin A) binders on microarrays, primary screen, biochemical, small-molecule microarray, 635 nm fluorescence scan (AID 1107); settings: small-molecule microarray binding, higher = more signal;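 further: mouse activin A protein probed at 4.33 µg/mL on printed slides; score merges bound-protein fluorescence near 667 nm with spot signal-to-noise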
[11] = tested on: Human papillomavirus type 1a protein E7 (residues 44-93); assay: HPV1a E7 fragment binders on microarrays, primary screen, biochemical, small-molecule microarray, residues 44-93, 635 nm fluorescence (AID 1108); settings: small-molecule microarray binding, fluorescence 635 nm; higher = more signal;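 further: E7 fragment applied at 1 µg/mL in TBST for 1 h at 4 C; score combines spot fluorescence with its signal to noise ratio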
[12] = modulators of HCV replicon luciferase signal, primary screen, HCV replication inhibitor project, Huh7 cells, luciferase reporter (AID 1109); settings: 48 h, higher = more signal;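 further: huh7 hepatoma cells harbouring a luciferase neomycin HCV replicon reporter; luciferase luminescence as measure of HCV replicon replication; test concentration not given here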
[13] = molecular target: Left-right determination factor 2 (Homo sapiens) (UniProt O00292); assay: LEFTY2 binders on small-molecule microarrays, primary screen, biochemical, small-molecule microarray, 635 nm fluorescence scan (AID 1110); settings: LEFTY2 binding, higher = more signal
Sequence of Left-right determination factor 2 (Homo sapiens) (O00292 whole entry, looked up): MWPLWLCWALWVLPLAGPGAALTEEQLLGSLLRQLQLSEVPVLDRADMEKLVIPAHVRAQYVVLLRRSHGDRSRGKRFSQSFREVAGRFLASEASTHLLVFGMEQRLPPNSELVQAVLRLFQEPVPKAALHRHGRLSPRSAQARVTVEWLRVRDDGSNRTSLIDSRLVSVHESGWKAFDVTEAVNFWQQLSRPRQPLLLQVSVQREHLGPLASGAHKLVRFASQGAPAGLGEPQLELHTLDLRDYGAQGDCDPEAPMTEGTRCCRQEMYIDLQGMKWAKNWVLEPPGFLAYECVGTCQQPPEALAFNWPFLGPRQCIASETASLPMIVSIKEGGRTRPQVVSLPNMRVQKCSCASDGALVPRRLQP

[14] = molecular target: Calmodulin-1 (Homo sapiens) (UniProt P0DP23); assay: CALM1 binders on microarrays, EGTA buffer, profiling panel, biochemical, small-molecule microarray, Cy5-labelled CALM1 (AID 1111); settings: Cy5-CALM1 binding fluorescence, higher = more signal;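 further: labelled calmodulin applied in Tris saline Tween buffer holding calcium plus EGTA and DTT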
[15] = molecular target: Calmodulin-1 (Homo sapiens) (UniProt P0DP23); assay: calcium-bound CALM1 binders on microarrays, profiling panel, artefact control for SMM control-protein annotation, biochemical, small-molecule microarray, Cy5-labelled CALM1, plus calcium (AID 1112); settings: Cy5-CALM1 binding fluorescence, higher = more signal;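 further: score merges spot fluorescence with signal to noise from triplicate slides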
[16] = small-molecule microarray binders of probe aWnt5a, primary screen, biochemical, biotinylated probe, 635/667 nm fluorescence (AID 1113); settings: higher = more signal;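 further: score merges 667 nm fluorescence intensity with signal-to-noise per printed feature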
[17] = small-molecule microarray binders of probe aShh, primary screen, biochemical, biotinylated probe, 635/667 nm fluorescence (AID 1114); settings: higher = more signal;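 further: probe is biotin-labelled aShh protein from a stem cell growth factor screen; measures binding of labelled protein to compounds printed on the slide; score merges feature fluorescence at 667 nm with signal-to-noise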
[18] = small-molecule microarray binders of probe aNog, primary screen, biochemical, biotinylated probe, 635/667 nm fluorescence (AID 1115); settings: higher = more signal;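 further: probe is biotinylated aNog protein used at 0.15 µg/mL for 1 h at 4 C; z-score combines 667 nm fluorescence of each spot with its signal to noise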
[19] = molecular target: Torsin-1A-interacting protein 1 (Homo sapiens) (UniProt Q5JTV8); assay: LAP1 binders from COS7 cell lysate, primary screen, small-molecule microarray, 635/667 nm fluorescence (AID 1116); settings: COS7-hLAP1 lysate binding, 635 nm fluorescence, higher = more signal
Sequence of Torsin-1A-interacting protein 1 (Homo sapiens) (Q5JTV8 whole entry, looked up): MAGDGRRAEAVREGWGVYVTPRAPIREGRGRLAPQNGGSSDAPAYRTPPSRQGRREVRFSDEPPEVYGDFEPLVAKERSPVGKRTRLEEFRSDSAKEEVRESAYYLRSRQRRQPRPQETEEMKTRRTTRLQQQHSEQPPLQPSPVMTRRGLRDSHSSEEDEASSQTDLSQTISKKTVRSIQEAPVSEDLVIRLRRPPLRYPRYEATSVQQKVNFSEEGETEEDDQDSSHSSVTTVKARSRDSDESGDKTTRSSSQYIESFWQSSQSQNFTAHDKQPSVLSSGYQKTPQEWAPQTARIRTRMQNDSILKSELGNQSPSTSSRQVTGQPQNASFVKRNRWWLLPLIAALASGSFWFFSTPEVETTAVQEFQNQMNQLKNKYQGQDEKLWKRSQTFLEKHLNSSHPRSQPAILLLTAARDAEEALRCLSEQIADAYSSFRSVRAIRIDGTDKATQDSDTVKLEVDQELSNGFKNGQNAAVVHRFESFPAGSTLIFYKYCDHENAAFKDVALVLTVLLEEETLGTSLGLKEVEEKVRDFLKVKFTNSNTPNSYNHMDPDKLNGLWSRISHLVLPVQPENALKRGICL

[20] = molecular target: Alpha-bungarotoxin (Bungarus multicinctus) (UniProt P60615); assay: alpha-bungarotoxin binders on microarray, profiling panel, artefact control for SMM control protein annotation, biochemical, small-molecule microarray, Alexa647 label, 635/667 nm fluorescence (AID 1117); settings: alpha-BTX-A647 binding fluorescence, higher = more signal
Sequence of Alpha-bungarotoxin (Bungarus multicinctus) (P60615 whole entry, looked up): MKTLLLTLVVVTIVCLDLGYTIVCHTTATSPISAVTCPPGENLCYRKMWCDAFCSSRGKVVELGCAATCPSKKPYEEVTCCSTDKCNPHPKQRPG

| SMILES | composite z-score [1] | composite z-score [2] | composite z-score [3] | z-score [4] | composite z-score [5] | composite z-score [6] | composite z-score [7] | composite z-score [8] | composite z-score [9] | composite z-score [10] | composite z-score [11] | z-score [12] | composite z-score [13] | composite z-score [14] | composite z-score [15] | composite z-score [16] | composite z-score [17] | composite z-score [18] | composite z-score [19] | composite z-score [20] |
| --- | --- | --- | --- | --- | --- | --- | --- | --- | --- | --- | --- | --- | --- | --- | --- | --- | --- | --- | --- | --- |
| C=CCC(OC(C)=O)[C@@H]1[C@@H](N(Cc2ccc(-c3cccc(C(F)(F)F)c3)o2)C(=O)c2cccc3ccccc23)c2cc(OCCCO)ccc2N1C(=O)c1ccc2ccccc2n1 (stereo not given in full) | 0.765 | -0.262 | 0.52 | -1.29 (inactive) | 0.0448 | -0.684 | -0.117 | 0.113 | 0.144 | 1.47 | -0.193 | 0.66 | -0.309 | -0.484 | -0.108 | -0.0459 | 0.227 | 0.169 | 0.406 | -0.482 |
| C=CC(CO)NC(=O)OCC1c2ccccc2-c2ccccc21 (stereo not given) | 0.193 | -0.291 | -0.475 | 0.406 (inactive) | 0.324 | 0.365 | 0.674 | 0.608 | 0.554 | 0.26 | 0.0077 | -0.479 | 0.407 | -0.0914 | -0.885 | 0.048 | -0.426 | -0.208 | -0.141 | 0.252 |
| COC(=O)[C@@]1(Cc2ccc(OC)cc2)[C@H]2c3cc(C(=O)N4CCCC4)n(CCc4ccc(OC)c(Br)c4)c3C[C@H]2CN1C(=O)c1ccccc1 | 1.31 | 0.801 | 0.904 | -0.947 (inactive) | 0.714 | -0.199 | 0.0993 | -0.457 | -0.858 | 1.03 | -0.027 | 0.0171 | -0.38 | 2.19 | 0.967 | -0.0519 | 0.865 | 2.37 | 2.06 | -0.123 |
| COc1ccc(CCNC(=O)[C@@]2(C)c3ccccc3C(=O)N(Cc3cc(C(F)(F)F)cc(C(F)(F)F)c3)[C@H]2c2ccc(CO)cc2)cc1 | 0.569 | 1.64 | 1.02 | -0.926 (inactive) | 0.329 | 0.651 | 0.875 | 0.371 | 0.338 | -0.307 | 1.28 | -2.25 | 0.0779 | 1.33 | -0.228 | -0.152 | -0.0669 | 0.242 | 0.548 | -0.183 |
| NCCCC[C@@H]1NC(=O)[C@H]2C[C@@H](C(=O)O)[C@@H](c3cccc(OCCO)c3)N2C1=O | 1.61 | 1.21 | 0.752 | -0.615 (inactive) | 1.51 | 1.35 | 1.53 | 1.53 | 1.62 | 1.03 | 1.4 | -1.56 | 1.53 | 0.441 | -0.197 | 0.0017 | 0.166 | 1.33 | 1.07 | 2.12 |
| CCCC=C(CCC)[C@@H](NS(=O)(=O)c1ccc(Cl)cc1)c1ccccc1 | 0.6 | 0.619 | 0.951 | -1.69 (inactive) | -0.686 | -1.03 | -0.972 | -1.29 | -0.979 | 0.351 | -0.201 | -0.777 | -1.34 | 0.451 | 0.781 | 0.954 | 0.508 | 1.07 | -1.24 | 0.64 |
| CN(C)C(=O)[C@]1(Cc2ccccc2)N=C(c2ccc(OCCCO)cc2)O[C@@H]1c1ccccc1 | 0.747 | 0.129 | 0.624 | -0.012 (inactive) | 1.13 | 1.29 | -0.515 | 0.289 | -0.698 | 0.231 | 1.49 | -1.88 | -0.0054 | 1.25 | 0.529 | 0.0317 | -0.214 | 1.43 | 1.8 | 0.917 |
| CCCC[C@H]1OB(O)C[C@H]2C1=C(COC)C[C@H]1C(=O)C=CC(=O)[C@H]12 | 0.351 | -0.177 | -0.461 | 0.635 (inactive) | 0.6 | 0.385 | 0.645 | 1.07 | 0.717 | 1.21 | 0.275 | -1.33 | 0.594 | -0.321 | -0.728 | -0.101 | 0.0062 | -0.0344 | -0.22 | 0.567 |
| COCCOC(=O)N1C(=O)[C@@]2(c3cc(C#Cc4ccc(OC)cc4)ccc31)[C@H](c1ccc(OCCO)cc1)N1[C@H](c3ccccc3)[C@H](c3ccccc3)OC(=O)[C@H]1[C@@H]2C(=O)N1CCCCCCC1 | 1.7 | 2.22 | 1.36 | -1.58 (inactive) | 0.821 | 1.24 | 0.719 | 1.52 | 1.29 | 1.65 | 1.35 | -0.891 | 0.954 | 2.27 | 1.21 | 0.777 | 2.23 | 3.67 | 3.66 | 1.99 |
| COCCOC(=O)N1C(=O)[C@@]2(c3ccccc31)[C@H](C(N)=O)[C@H]1C(=O)O[C@H](c3ccccc3)[C@H](c3ccccc3)N1[C@@H]2c1ccc(OCCO)cc1 | 0.537 | -0.122 | 0.093 | 0.172 (inactive) | 1.08 | 1.3 | 0.0401 | 1.1 | 0.253 | 0.319 | 1.45 | -1.09 | 0.234 | 0.68 | -0.183 | -0.063 | 0.0723 | -0.0161 | 0.905 | 1.37 |
| CC(C)C[C@@H]1NC(=O)[C@H]2C[C@@H](C(=O)NCCCCCNC(=O)CS)[C@@H](c3ccc(O)cc3)N2C1=O | 1.56 | -0.0363 | 0.203 | 0.0983 (inactive) | 1.08 | 1.33 | 0.521 | 0.848 | 1.01 | 0.0563 | 1.46 | -0.28 | 0.679 | 1.03 | -0.568 | 0.23 | 0.203 | -0.324 | 0.602 | 1.54 |
